Hits are enriched below; roughly 2.4% of the tested compounds scored in any of these assays.
IkB sig inh = inhibitors of IkB signaling in ABC-DLBCL cells; Potency, µM (doses to about 57.1 µM), inactives show at the highest dose IkBa stabilization activation; ABC-DLBCL IkBa-CBG/CBR dual luciferase ratio, 4 h; response scale: scaled: untreated 0%, proteasome inhibitor 100%; AID 445; actives 0.04% (n = 110,000); active = well fitted curve in the direction sought with a large enough effect in the signal ratio, not every such curve was filed as active; inconclusive = small, poorly fitted or top-dose-only effect, or a change in a side signal; the % refers to the signal ratio;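 also: the direction sought is a rising ratio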
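Curves were fitted separately to fusion (green), unfused (red) and ratio luminescence, then classed by r2, magnitude and activity. Cells: OCI-Ly3, 4 h compound plus doxycycline at 37C; 10 uM MG-132 defined full response.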
p53ts 32C kill = cytotoxicity in p53ts cells at permissive temperature. H1299-p53A138V at 32C, ATP luminescence viability, 24 h. Potency, µM (series often up to 46.1 µM), for inactives: top-dose activity change, negative = cytotoxicity, usual class: cytotoxic. actives 0.93% (n = 130,000). AID 924;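 also: 0% = DMSO and -100% = full killing by reference compound; nearly all actives have a fitted effect of over 55% in size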
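H1299-p53 A138V cells (temperature-sensitive p53) exposed 24 h to up to 46 uM compound at 32C, where p53 is wild-type in conformation. Viability read as ATP luminescence and normalised to DMSO and 100 uM tamoxifen. AC50 fitted with the Hill equation.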
FLuc inh = firefly luciferase inhibition. Potency, µM (titrated, usually from 57.1 µM), for inactives: at the highest dose activity change, negative = inhibition, hits mostly inhibitors. purified firefly luciferase, luminescence, 8 min. actives 2.2% (n = 72,000). AID 411; also: % is scaled to controls: 0 for no effect and ±100 for the full control effect; nearly all actives have a fitted effect of over 40% in size
Target sequence (P08659 whole entry, looked up): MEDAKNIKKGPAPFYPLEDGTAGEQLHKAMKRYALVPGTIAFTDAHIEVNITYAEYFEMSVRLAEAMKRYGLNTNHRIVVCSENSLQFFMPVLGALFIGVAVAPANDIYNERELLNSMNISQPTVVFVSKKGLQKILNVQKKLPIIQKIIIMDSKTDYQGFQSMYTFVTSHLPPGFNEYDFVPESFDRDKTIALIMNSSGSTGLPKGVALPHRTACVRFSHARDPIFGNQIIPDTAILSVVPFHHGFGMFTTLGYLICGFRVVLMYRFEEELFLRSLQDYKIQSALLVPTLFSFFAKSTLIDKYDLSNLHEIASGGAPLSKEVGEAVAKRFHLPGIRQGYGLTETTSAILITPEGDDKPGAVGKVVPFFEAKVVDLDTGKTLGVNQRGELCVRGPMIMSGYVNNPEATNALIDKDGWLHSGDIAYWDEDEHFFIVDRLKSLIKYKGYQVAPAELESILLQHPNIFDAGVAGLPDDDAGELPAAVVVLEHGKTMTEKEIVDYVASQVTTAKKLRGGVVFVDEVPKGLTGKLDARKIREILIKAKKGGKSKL
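Firefly luciferase (PKLight detection mix) with 10 uM ATP in pH 7.2 imidazole buffer (KCl, MgCl2, Tween 20, BSA). Compounds tested across a concentration series (qHTS). Luminescence read after 8 min at ambient temperature.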
Imprint erasure = induces erasure of genomic imprints in mouse ES cells | mouse ES Peg3-LacZ reporter, beta-gal luminescence, 40 h | Potency, µM (top dose mostly 60.7 µM), without a hit: at the highest dose activity change, positive = activation, actives largely listed as activators | actives 0.02% (n = 110,000)
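Gelatin-coated wells received 300 freshly trypsinized female ES cells with a Peg3LacZ-Neo reporter on the maternal allele, then incubated 40 hours at 37C. BetaGlo was added for 5 minutes at room temperature before a single luminescence read.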
p53ts 39C kill = p53ts cell cytotoxicity, nonpermissive temperature. H1299-p53A138V viability at 39C, ATP luminescence, 24 h. actives 1.5% (n = 130,000). Potency, µM (top dose mostly 46.1 µM), without a hit: at the highest dose activity change, negative = cell killing, most hits filed as cytotoxic. AID 902; also: % is scaled to controls: 0 for no effect and ±100 for the full control effect; nearly all actives have a fitted effect of over 55% in size
* marks the source's active call; other numbers are inactive results; ! = not confirmed by another sample; [ ] = remark or other dose. Unless noted, calls follow the shape of the dose curve; as a rule, active = well fitted curve in the direction sought with a large enough effect; inconclusive = small, poorly fitted or top-dose-only effect, or another doubt; inactive = no such curve, though single readings can be large; an effect the other way counts as inactive or inconclusive. Potency is read from the fitted curve at half-maximal effect.

Results for CN(C)CCCN=c1c2ccccc2n(C)c2[nH]c(=O)n(C)c(=O)c12 ?
IkB sig inh: 12.2%[11.4 µM]; p53ts 32C kill: -1.0%[9.22 µM]; FLuc inh: 3.9%[11.4 µM]; Imprint erasure: 8.1%[10.9 µM]; p53ts 39C kill: -7.2%[9.22 µM]

Results for Cc1ccc(OCCn2nnc3sc4c(c3c2=O)CCC(C)C4)cc1 (stereo not given) ?
IkB sig inh: -1.1%; p53ts 32C kill: 0.2%; Imprint erasure: -8.6%[10.9 µM]; p53ts 39C kill: -26.6%

How did Cc1ccc(C2c3cccn3CCN2S(=O)(=O)c2ccc([N+](=O)[O-])cc2)cc1 (stereo not given) do in these assays?
IkB sig inh: -0.3%; p53ts 32C kill: 4.6%; Imprint erasure: -7.2%[10.9 µM]; p53ts 39C kill: -19.8%

What do the screens show for `Cc1nn(-c2nc3ccccc3[nH]2)c(N)c1-c1ccccc1`?
IkB sig inh: inconclusive; p53ts 32C kill: inconclusive; FLuc inh: 7.94µM*; Imprint erasure: -38.2%; p53ts 39C kill: inconclusive

How did Cc1ccccc1Cn1ccn(-c2ccc(F)c(F)c2)c(=O)c1=O do in these assays?
IkB sig inh: -2.2%; p53ts 32C kill: -2.0%; Imprint erasure: -6.1%[10.9 µM]; p53ts 39C kill: -21.1%

How did C=CCc1cccc2cc(-c3nc4ccc(C(=O)O)cc4[nH]3)c(=O)oc12 do in these assays?
IkB sig inh: inconclusive; p53ts 32C kill: inconclusive; Imprint erasure: -63.2%[10.9 µM]; p53ts 39C kill: inconclusive

Results for O=C(OCc1csc(-c2ccccc2)n1)c1cccs1 ?
IkB sig inh: inconclusive; p53ts 32C kill: 6.1%; FLuc inh: 12.6µM*; Imprint erasure: -31.0%; p53ts 39C kill: -1.5%

What do the screens show for `O=C(/C=C/c1ccc(OCc2ccccc2)cc1)c1cccs1`?
p53ts 32C kill: inconclusive; Imprint erasure: -18.9%; p53ts 39C kill: 4.1%

What do the screens show for `S=C(c1ccc(-c2ccccc2Cl)o1)N1CCOCC1`?
IkB sig inh: -3.8%; p53ts 32C kill: inconclusive; FLuc inh: 15.8µM*; Imprint erasure: -35.0%; p53ts 39C kill: -28.0%

Results for COc1cc(Cl)c(C)cc1NC(=O)CCCN1C(=O)C(c2ccccc2)Oc2cccnc21 (stereo not given) ?
IkB sig inh: -1.2%; p53ts 32C kill: 4.6%; Imprint erasure: 18.0%[10.9 µM]; p53ts 39C kill: -2.4%

What do the screens show for `O=C(Nc1ccc(F)c(Cl)c1)N1CCN(C(=O)c2nsc3ccccc23)CC1`?
IkB sig inh: -1.1%; p53ts 32C kill: -9.0%; Imprint erasure: 5.6%[10.9 µM]; p53ts 39C kill: -8.1%

How did N#Cc1c(NC(=O)c2ccncc2)sc2c1CCC2 do in these assays?
IkB sig inh: -1.1%; p53ts 32C kill: -27.1%; FLuc inh: 20µM*; Imprint erasure: -26.3%; p53ts 39C kill: -27.4%

What do the screens show for `CCCc1oc2ccc(NS(=O)(=O)c3ccc(OC)cc3)cc2c1C(=O)OCC`?
IkB sig inh: inconclusive; p53ts 32C kill: -2.4%; Imprint erasure: -23.3%[10.9 µM]; p53ts 39C kill: inconclusive

How did CSc1ccc(CCNC(=O)C(C)n2nc(C)c3sc4ccccc4c3c2=O)cc1 (stereo not given) do in these assays?
IkB sig inh: -3.3%; p53ts 32C kill: 10µM*; Imprint erasure: -34.2%[10.9 µM]; p53ts 39C kill: 10µM*

How did N.N.N.N.N.N.N.N.N.N.N.N.N.N.O.O.[Ru].[Ru].[Ru] do in these assays?
IkB sig inh: -3.5%; p53ts 32C kill: -13.2%; FLuc inh: inconclusive; p53ts 39C kill: -3.8%

Results for CCOC(=O)C1CCCN(C(=O)Cn2sc3nc(C)cc(C)c3c2=O)C1 (stereo not given) ?
IkB sig inh: -7.7%; p53ts 32C kill: -1.2%; FLuc inh: 12.6µM*; Imprint erasure: -69.6%; p53ts 39C kill: 22.0%

Results for CCN(CC)S(=O)(=O)c1ccc2c(c1)c(=O)c(C(=O)NCc1ccccc1Cl)cn2C ?
IkB sig inh: inconclusive; p53ts 32C kill: inconclusive; Imprint erasure: 27.7%[10.9 µM]; p53ts 39C kill: 6.31µM*

Results for Cc1ccc(-c2nc3ccccc3[nH]2)cc1NC(=O)c1ccco1 ?
IkB sig inh: -0.1%; p53ts 32C kill: 1.0%; FLuc inh: 20µM*; Imprint erasure: -20.1%; p53ts 39C kill: -7.5%

What do the screens show for `O=C(Nc1ccc2nsnc2c1)c1cccs1`?
IkB sig inh: 2.8%; p53ts 32C kill: 8.3%; FLuc inh: -4.3%; Imprint erasure: -39.3%; p53ts 39C kill: -2.1%

What do the screens show for `CCCCN(c1ccccc1)c1ncnc2c1cnn2-c1ccc(Cl)cc1`?
IkB sig inh: -3.4%; p53ts 32C kill: -13.9%; Imprint erasure: -12.0%[10.9 µM]; p53ts 39C kill: -21.9%

What do the screens show for `O=C(NC1CC(=O)N(c2ccccc2)C1)c1ccc(S(=O)(=O)N2CCCCC2)cc1` (stereo not given)?
IkB sig inh: inconclusive; p53ts 32C kill: -1.6%; Imprint erasure: 8.4%[10.9 µM]; p53ts 39C kill: -5.4%

How did COc1cccc(C(=O)/C=C/Nc2cc(C)ccc2O)c1 do in these assays?
IkB sig inh: inconclusive; p53ts 32C kill: inconclusive; FLuc inh: 7.94µM*; Imprint erasure: -36.8%; p53ts 39C kill: inconclusive

What do the screens show for `CCCOc1ccc(CC2C(=O)Nc3ccc(Br)cc32)cc1` (stereo not given)?
IkB sig inh: -0.6%; p53ts 32C kill: inconclusive; Imprint erasure: -6.1%[10.9 µM]; p53ts 39C kill: 20µM*

What do the screens show for `COc1ccc(CCNc2oc(COc3ccc(Cl)cc3)nc2C#N)cc1OC`?
IkB sig inh: inconclusive; p53ts 32C kill: 22.4µM*; Imprint erasure: -7.5%[10.9 µM]; p53ts 39C kill: inconclusive

How did CC1CCN(CCNC(=O)c2ccc(Cn3c(SCc4ccccc4)nc4cccnc43)cc2)CC1 do in these assays?
IkB sig inh: inconclusive; p53ts 32C kill: inconclusive; Imprint erasure: -17.7%[10.9 µM]; p53ts 39C kill: 10µM*

How did CCOC(=O)c1ccccc1NC(=O)CSc1nc2ccccc2o1 do in these assays?
IkB sig inh: -2.1%; p53ts 32C kill: -4.1%; FLuc inh: 3.2%; Imprint erasure: -70.5%; p53ts 39C kill: -16.5%

Results for C[C@@H]1C(=O)N(C)C(=O)c2nc[nH]c21 ?
IkB sig inh: -2.3%; p53ts 32C kill: 5.7%; FLuc inh: -1.7%; p53ts 39C kill: 10.8%

Results for Cc1ccc(CNC(=O)c2ccc(NC(=O)c3nsc4ccccc34)cc2)cc1 ?
IkB sig inh: inconclusive; p53ts 32C kill: -7.7%; Imprint erasure: -8.2%[10.9 µM]; p53ts 39C kill: -20.8%

What do the screens show for `O=C(Nc1ccc(Br)cc1F)c1ccc2nc(CCc3ccccc3)oc2c1`?
IkB sig inh: inconclusive; p53ts 32C kill: 6.1%; Imprint erasure: -12.5%[10.9 µM]; p53ts 39C kill: -24.3%

What do the screens show for `COc1cc(C(=O)Nc2cc(C)c(OCC(=O)N3CCOCC3)c(C)c2)cc(OC)c1OC`?
IkB sig inh: 7.2%; p53ts 32C kill: -7.0%; FLuc inh: -0.8%; Imprint erasure: -4.5%; p53ts 39C kill: 0.3%

How did CC(=O)Nc1ccccc1OCc1cc(=O)n2c3c(sc2n1)CCCC3 do in these assays?
IkB sig inh: -0.4%; p53ts 32C kill: -5.4%; Imprint erasure: -13.9%[10.9 µM]; p53ts 39C kill: -22.4%

Results for COc1ccc(CCNC(=O)Cn2c(=O)c3cccn3c3ccc(F)cc32)cc1OC ?
IkB sig inh: 0.0%; p53ts 32C kill: 4.6%; Imprint erasure: -12.4%[10.9 µM]; p53ts 39C kill: 11.8%

What do the screens show for `COc1cc(NC(=O)C(C)C)ccc1NC(=O)c1ccco1`?
IkB sig inh: -2.7%; p53ts 32C kill: inconclusive; FLuc inh: 20µM*; Imprint erasure: -5.8%; p53ts 39C kill: inconclusive
